What is called AC50 is the concentration giving half of the maximal activity seen.

This passage reports outcome and AC50 results from PubChem BioAssay (EPA / NIEHS).

Test [1] is described as follows: CCTE_Mundy_HCI_iCellGluta_NOG_NeuriteLength: CCTE's Neurite Outgrowth Assay in iCellGluta cells for Neurite Length, Mundy Lab (AID 2284318; active means hit-call score of the fitted dose curve at least 0.9, where 1 is the maximum). The method in brief:
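Automated high-content imaging of betaIII-tubulin (Alexa Fluor-488) and Hoechst-stained cells gave neurite length, normalized to the DMSO baseline.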

Test [2] in a line: IUF_NPC2b_neuronal_migration_120hr: Leibniz Research Institute for Environmental Medicine (IUF) 120-hour Neural Progenitor Cell Migration Assay for Neuron Migration (NPC2b) (AID 2284300). The method in brief: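 Fetal human NPC spheres migrate on PDL/laminin during 120 h compound treatment; neuronal migration distance, glia-normalized, scored versus DMSO control.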
Test [3] can be described thus: IUF_NPC3_neuronal_differentiation_120hr: Leibniz Research Institute for Environmental Medicine (IUF) 120-hour Neuronal Differentiation Assay (NPC3) (AID 2284301). In short, it runs like this: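 Human fetal (GW 16-19) neural progenitor spheres (0.3 mm) plated on poly-D-lysine/laminin in N2 differentiation medium, exposed 120 h at 37C with half-medium renewal day 3; 7 concentrations. TUBB3+ cells as % of Hoechst nuclei, CNN-identified; DMSO baseline.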

Test [4] is described as follows: IUF_NPC4_neurite_length_120hr: Leibniz Research Institute for Environmental Medicine (IUF) 120-hour Neuronal Morphology Assay for Neurite Length (NPC4) (AID 2284302). The method in brief:
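Human fetal neural progenitor spheres (0.3 mm) plated on poly-D-lysine/laminin in N2 differentiation medium, exposed from day 0 for 120 h with half-medium refresh at day 3, 37C. Mean neurite length (um) of TUBB3-positive neurons from skeletonized immunostaining images; DMSO ≤0.1%.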

Test [5] is described as follows: IUF_NPC5_oligodendrocyte_differentiation_120hr: Leibniz Research Institute for Environmental Medicine (IUF) 120-hour Oligodendrocyte Differentiation Assay (NPC5) (AID 2284304; active means hit-call score of the fitted dose curve at least 0.9, where 1 is the maximum;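 further: primary human fetal neural progenitor spheres plated to migrate and differentiate; share of O4-positive cells among Hoechst nuclei found by CNN image analysis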). The method in brief:
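After plating on poly-D-lysine/laminin, fetal-derived hNPC spheres differentiated for 120 h at 37C in compound-containing N2 medium, refreshed by half on day 3. O4 immunostaining over Hoechst nuclei in the migration zone gave oligodendrocyte percentage relative to DMSO.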

Test [6] is described as follows: IUF_NPC4_neurite_area_120hr: Leibniz Research Institute for Environmental Medicine (IUF) 120-hour Neuronal Morphology Assay for Neurite Area (NPC4) (AID 2284305; active means hit-call score of the fitted dose curve at least 0.9, where 1 is the maximum). In short, it runs like this:
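Human fetal neural progenitor spheres (0.3 mm) plated on poly-D-lysine/laminin in N2 differentiation medium, exposed 120 h (7 concentrations, DMSO ≤0.1%, half-medium refresh day 3). Fixed, TUBB3 immunostained; mean neurite area per neuron by Omnisphero skeletonization.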

Test [7] is described as follows: IUF_NPC2-5_cytotoxicity_72hr: Cytotoxicity Assessment at 72 hours in the Leibniz Research Institute for Environmental Medicine (IUF) Neural Progenitor Cell Migration and Differentiation Assay for Cytotoxicity (NPC2-5) (AID 2284306; active means hit-call score of the fitted dose curve at least 0.9, where 1 is the maximum;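 further: LDH release into supernatant measured by resorufin fluorescence marking membrane damage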). The method in brief: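 Human fetal primary neural progenitor spheres (0.3 mm) plated on poly-D-lysine/laminin in N2 differentiation medium, exposed from day 0 at 37C. LDH-dependent resazurin-to-resorufin fluorescence in supernatant at 72 h; 7 concentrations, DMSO at most 0.1%.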

Test [8] is described as follows: IUF_NPC2-5_cytotoxicity_120hr: Cytotoxicity Assessment at 120 hours in the Leibniz Research Institute for Environmental Medicine (IUF) Neural Progenitor Cell Migration and Differentiation Assay (NPC2-5) (AID 2284307; active means hit-call score of the fitted dose curve at least 0.9, where 1 is the maximum;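 on AC50: LDH released into supernatant as membrane damage marker via resorufin fluorescence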). In short, it runs like this:
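Membrane-integrity loss is quantified by LDH in supernatant after five days of exposure of migrating, differentiating human fetal NPC spheres; seven serially diluted concentrations are tested with DMSO kept at or below 0.1%.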

Test [9] in a line: IUF_NPC2-5_cell_number_120hr: Cell Number Assessment at 120 hours in the Leibniz Research Institute for Environmental Medicine (IUF) Neural Progenitor Cell Migration and Differentiation Assay (NPC2-5) (AID 2284308).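 Further: count of Hoechst-stained nuclei in migration zone around plated human neural progenitor spheres.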 The method in brief:
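Seven-point serial dilutions plus solvent control were applied to plated 0.3 mm hNPC spheres at differentiation start, with medium half-replaced at day 3. Nuclei positive for Hoechst in the migration zone were enumerated at 120 h.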

A short description of test [10]: IUF_NPC2-5_viability_120hr: Viability Assessment at 120 hours in the Leibniz Research Institute for Environmental Medicine (IUF) Neural Progenitor Cell Migration and Differentiation Assay (NPC2-5) (AID 2284312). The method in brief:
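Human fetal neural progenitor spheres (0.3 mm) plated on poly-D-lysine/laminin in N2 differentiation medium, exposed 120 h with half-medium refresh at day 3. Viability by alamar blue resazurin fluorescence; 7 concentrations, DMSO max 0.1%.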

In the next test the test system is IYD (gene 389434). Kind of test: CCTE_GLTED_hIYD: CCTE's human Iodotyrosine Deiodinase (xIYD) Inhibition Assay, Great Lakes Toxicology and Ecology Division (GLTED) Lab (AID 2284317; active means hit-call score of the fitted dose curve at least 0.9, where 1 is the maximum;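 further: cell-free human IYD enzyme made in baculovirus insect cells; iodide freed from monoiodotyrosine measured by cerium arsenite color change at 420 nm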). In short, it runs like this: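 hIYD: baculovirus-expressed human IYD deiodinated monoiodotyrosine for 3 h with test chemical; free iodide was measured by Sandell-Kolthoff absorbance at 420 nm and normalized to MNT and DMSO/NaOH controls.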

Test [11] can be described thus: VALA_TUBHUV_Agonist_CellCount: Viability Assessment in the VALA Sciences human Umbilical Vein Endothelial Tubule Formation (TUBHUV) Agonism Assay (AID 2284309; active means hit-call score of the fitted dose curve at least 0.9, where 1 is the maximum). In short, it runs like this: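 HUVEC co-cultured 1:3 with HDF for 3 days in 10 ng/ml VEGF, then compounds added in VEGF medium for a further 3 days (72 h). Nuclear-stain/CD31 imaging cell count. Positive-direction fit versus 0.1% DMSO vehicle.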

Test [12] in a line: VALA_TUBIPS_Antagonist_TubuleLength: VALA Sciences human iPS-derived Endothelial Tubule Formation (TUBIPS) Antagonist Assay (AID 2284313; active means hit-call score of the fitted dose curve at least 0.9, where 1 is the maximum). In short, it runs like this:
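Cells grown 3 days with 10 ng/ml VEGF, then exposed to compounds in VEGF medium for another 3 days. After fixation, nuclear stain and CD31 immunofluorescence imaging gave mean total tubule length against 0.1% DMSO; suramin (100 uM) inhibition control.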

Test [13] is described as follows: VALA_MIGHUV2_WoundArea: VALA Sciences human Umbilical Vein Endothelial Cell Migration (MIGHUV) Assay, Area of Scratch Wound after Recovery (AID 2284316; active means hit-call score of the fitted dose curve at least 0.9, where 1 is the maximum). In short, it runs like this: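 HUVEC seeded at 9000 cells/well, scratched after 24 h; test chemical added within 30 min, 6-point concentration response in triplicate (0.1% DMSO vehicle). After 24 h wound recovery, cells fixed and Hoechst-stained nuclei in wound area imaged; Cytochalasin D reference control.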

The nature of test [14]: VALA_TUBHUV_Antagonist_TubuleLength: VALA Sciences human Umbilical Vein Endothelial Tubule Formation (TUBHUV) Antagonism Assay (AID 2284325; active means hit-call score of the fitted dose curve at least 0.9, where 1 is the maximum). In short, it runs like this:
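HUVEC–HDF co-culture (1:3) pre-grown 3 days with 10 ng/ml VEGF, then 3 days with compound plus VEGF. Fixed, nuclear and CD31 stained; total tubule length by imaging versus 0.1% DMSO; suramin 100 uM positive control.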

The nature of test [15]: CCTE_Deisenroth_5AR_NBTE_donor: CCTE's 5alpha-reductase NanoBRET Target Engagement Assay […], Deisenroth Lab (AID 2284319). The note with it: actives raise or lower the signal. In short, it runs like this:
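HEK293T cells transiently expressing SRD5A2-NanoLuc, exposed 5 h to chemicals (8 points, 10 nM - 29.9 uM), with testosterone tracer for the final 2 h. Donor luminescence at 460 nm read after Nano-Glo substrate plus extracellular NanoLuc inhibitor; bidirectional fit versus DMSO.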
Background: BRET reads energy transfer from a luciferase to a nearby fluorophore.

Test [16] is described as follows: CCTE_Deisenroth_5AR_NBTE_acceptor: CCTE's 5alpha-reductase NanoBRET Target Engagement Assay - Autofluorescence Screen, Deisenroth Lab (AID 2284321).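 Further: compound fluorescence in the acceptor channel under 460 nm excitation flags autofluorescence artifacts.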 The note with it: actives raise or lower the signal. The method in brief:
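Using three independent plate-reader runs, nominal 100 uM chemicals were checked for intrinsic fluorescence (ex 460 nm). DMSO defined the baseline for bidirectional fitting.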

Another test concerns SRD5A2 (gene 6716). Kind of test: CCTE_Deisenroth_5AR_NBTE_ratio: CCTE's 5alpha-reductase NanoBRET Target Engagement Assay - Ratio, Deisenroth Lab (AID 2284322). The note with it: actives raise or lower the signal. In short, it runs like this: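 HEK293T transiently expressing SRD5A2-NanoLuc; cells exposed to chemical (8-point, 10 nM - 29.9 uM) for 5 h total, testosterone tracer added for final 2 h. NanoBRET acceptor/donor ratio (650/460 nm), bidirectional fit vs DMSO.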

Records with an inconclusive call do not appear. Active and inactive are the calls of the source. How the source made its calls, unless noted: active means hit-call score of the fitted dose curve at least 0.9, where 1 is the maximum; inactive means score below 0.9.

For the compound `CCCCNC(=O)n1c(NC(=O)OC)nc2ccccc21`, in [1], the compound was classed as inactive.
Consider `C=CCC1=C(C)[C@@H](OC(=O)[C@@H]2[C@@H](C=C(C)C)C2(C)C)CC1=O`, for which the AC50 in test [1] was 5.87 µM (active).
Consider `Cc1ccc(-c2c(Cl)nc(C#N)n2S(=O)(=O)N(C)C)cc1`, for which the AC50 in [2] was 30.8 µM (active); in [3] it was 31.3 µM (active); in [4] it was 12.5 µM (active); in test [5] it was 33.9 µM (active); in test [6], 26.1 µM (active); in test [8], 33 µM (active). Moreover, the AC50 is 13.2 µM (active) in [9], 11.7 µM (active) in test [10] and 32.6 µM (active) in [1]. The compound was classed as inactive in [7].
Turning to `OC(c1ccc(Cl)cc1)(c1cncnc1)c1ccccc1Cl` (stereo unspecified), the outcome with IYD (gene 389434) was inactive.
For `CC(C)(C)c1ccc(CSc2cnn(C(C)(C)C)c(=O)c2Cl)cc1`, the compound was classed as inactive in test [2], in test [3], in test [4], in test [6], in test [7] and in test [8]. Besides, the compound was classed as inactive in test [9], in test [10], in test [12] and in test [14]. Moreover, the AC50 in test [5] is 0.0866 µM (active); in [11] it was 20.3 µM (active); in [13], 7.5 µM (active); in test [1] it was 0.15 µM (active).
On to `COC(=O)N(OC)c1ccccc1COc1ccn(-c2ccc(Cl)cc2)n1`, for which the result in test [2], in test [7], in [15] and in test [16] was inactive. Besides, the AC50 in test [3] was 0.0497 µM (active); in test [4], 0.328 µM (active); in [5], 2.16 µM (active); in test [6], 0.167 µM (active); in test [8], 2.12 µM (active); in test [9], 3.23 µM (active). Moreover, the AC50 is 1.55 µM (active) in test [10], 2.57 µM (active) in test [1] and 34.1 µM (active) in the test with SRD5A2 (gene 6716).
Take `CC1COC(Cn2cncn2)(c2ccc(Oc3ccc(Cl)cc3)cc2Cl)O1` (stereo unspecified): the call with IYD (gene 389434) was inactive.
In the case of `N#CC(CCc1ccc(Cl)cc1)(Cn1cncn1)c1ccccc1` (stereo unspecified), the compound was classed as inactive (in [15]; in test [16]; in the test on SRD5A2 (gene 6716)).
With `CN(C)C(=S)SSC(=S)N(C)C`, the AC50 in test [2] was 58.7 µM (active); in [3] it was 13.5 µM (active); in test [4], 17.7 µM (active); in test [5], 26 µM (active); in [6], 27.5 µM (active); in test [7], 26.4 µM (active). For the same compound, the AC50 in [8] is 13 µM (active); in test [9] it was 26.1 µM (active); in test [10], 29.1 µM (active); in test [1], 0.0483 µM (active).
As to `N#Cc1cc(Br)c(O)c(Br)c1`, in the test on IYD (gene 389434), the compound was called inactive.
For `CCCCOC(=O)c1ccccc1C(=O)OCCCC`, the compound was called inactive in test [2], in test [3], in [4], in test [7], in [8] and in test [9]. Besides, the result (in test [10]; with IYD (gene 389434); in [1]) was inactive.
Take `COP(=S)(OC)Oc1nc(Cl)c(Cl)cc1Cl`: the compound was classed as inactive in [2], in [3], in test [4], in test [5], in test [8] and in [9]. Also, the compound was classed as inactive in test [10]. In addition, the AC50 in test [1] was 23.9 µM (active).
Take `CCCCC(CC)COC(=O)c1ccccc1C(=O)OCC(CC)CCCC` (stereo unspecified): the call in [2], in [3], in test [4], in [5], in [7] and in test [8] was inactive. The compound was called inactive in test [9] and in [10]. In addition, in test [1], the AC50 was 36.1 µM (active).
